Test results published in PubChem BioAssay AID1159580 (chemical genetic matrix, 2015).
Screen size: about 5,500 compounds; about 2,000 (36%) were called active. Another 18% or so got no clear call; they are omitted. No stated cut-off is given here; in the data, active means normalized growth mostly below about 0.91 (no sharp cut-off); inconclusive means no clear call, values can overlap the other calls; inactive means mostly above about 0.92. The list shows a part of the results.

Test: chemical genetic growth profiling, strain panel (AID 1159580);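 further: tested at 20 µM; growth read once vehicle control cultures reached saturation at 30 °C; 1 = growth at the plate median or of vehicle wells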
Settings: growth OD

Measured: normalized growth

O=c1[nH]c(=O)n(C2C[C@@H](O)[C@@H](CO)O2)cc1F (stereo partly drawn)
inactive: S. cerevisiae deletion strains, locus YJR066W, strain TOR1, stronger effect = lower value 0.932 | S. cerevisiae deletion strains, locus YKL009W, strain mrt4, stronger effect = lower value 1.04 | S. cerevisiae deletion strains, locus YKL068W, stronger effect = lower value 1 | S. cerevisiae deletion strains, locus YKL085W, strain MDH1 (second series), stronger effect = lower value 0.996 | S. cerevisiae deletion strains, locus YKL085W, strain MDH1, stronger effect = lower value 0.996 | S. cerevisiae deletion strains, locus YKL160W, strain elf1, stronger effect = lower value 1 | S. cerevisiae deletion strains, locus YKR001C, strain vps1, stronger effect = lower value 1.01 | S. cerevisiae deletion strains, locus YKR026C, strain gcn3, stronger effect = lower value 0.978 | S. cerevisiae deletion strains, locus YKR091W, strain srl3, stronger effect = lower value 0.995 | S. cerevisiae deletion strains, locus YLL001W, strain dnm1, stronger effect = lower value 0.992 | S. cerevisiae deletion strains, locus YLL026W, stronger effect = lower value 0.985 | S. cerevisiae deletion strains, locus YLL041C, strain sdh2, stronger effect = lower value 0.984 | S. cerevisiae deletion strains, locus YLR027C, strain aat2, stronger effect = lower value 0.994 | S. cerevisiae deletion strains, locus YLR039C, strain RIC1, stronger effect = lower value 1.04 | S. cerevisiae deletion strains, locus YLR058C, strain SHM2, stronger effect = lower value 1.02 | S. cerevisiae deletion strains, locus YLR102C, strain apc9, stronger effect = lower value 1.01 | S. cerevisiae deletion strains, locus YLR113W, strain HOG1, stronger effect = lower value 0.986 | S. cerevisiae deletion strains, locus YLR221C, strain rsa3, stronger effect = lower value 1.01 | S. cerevisiae deletion strains, locus YLR258W, strain gsy2, stronger effect = lower value 1.01 | S. cerevisiae deletion strains, locus YLR262C, strain YPT6 (second series), stronger effect = lower value 1.02 | S. cerevisiae deletion strains, locus YLR262C, strain YPT6, stronger effect = lower value 1.04 | S. cerevisiae deletion strains, locus YLR268W, strain sec22, stronger effect = lower value 1.03 | S. cerevisiae deletion strains, locus YLR320W, strain mms22, stronger effect = lower value 1.01 | S. cerevisiae deletion strains, locus YLR330W, strain CHS5, stronger effect = lower value 1.01 | S. cerevisiae deletion strains, locus YLR342W, strain FKS1 (second series), stronger effect = lower value 1.02 | S. cerevisiae deletion strains, locus YLR342W, strain FKS1, stronger effect = lower value 1.01 | S. cerevisiae deletion strains, locus YLR357W, strain rsc2, stronger effect = lower value 0.974 | S. cerevisiae deletion strains, locus YLR370C, strain arc18, stronger effect = lower value 1 | S. cerevisiae deletion strains, locus YLR371W, strain rom2, stronger effect = lower value 1.02 | S. cerevisiae deletion strains, locus YLR384C, strain iki3, stronger effect = lower value 0.982 | S. cerevisiae deletion strains, locus YLR418C, strain cdc73, stronger effect = lower value 1.02 | S. cerevisiae deletion strains, locus YML016C, strain PPZ1, stronger effect = lower value 1.01 | S. cerevisiae deletion strains, locus YML032C, strain rad52, stronger effect = lower value 1 | S. cerevisiae deletion strains, locus YML120C, strain ndi1, stronger effect = lower value 0.984 | S. cerevisiae deletion strains, locus YML124C, strain tub3, stronger effect = lower value 1.01 | S. cerevisiae deletion strains, locus YMR058W, strain fet3, stronger effect = lower value 0.986 | S. cerevisiae deletion strains, locus YMR078C, strain ctf18, stronger effect = lower value 1.01 | S. cerevisiae deletion strains, locus YMR125W, strain sto1, stronger effect = lower value 0.985 | S. cerevisiae deletion strains, locus YMR129W, stronger effect = lower value 0.999 | S. cerevisiae deletion strains, locus YMR205C, strain PFK2, stronger effect = lower value 1.01 | S. cerevisiae deletion strains, locus YMR223W, strain ubp8, stronger effect = lower value 1 | S. cerevisiae deletion strains, locus YMR231W, strain pep5, stronger effect = lower value 1.01 | S. cerevisiae deletion strains, locus YMR263W, strain SAP30, stronger effect = lower value 1.05 | S. cerevisiae deletion strains, locus YMR307W, strain GAS1, stronger effect = lower value 1.05 | S. cerevisiae deletion strains, locus YNL067W, strain RPL9B, stronger effect = lower value 1.06 | S. cerevisiae deletion strains, locus YNL071W, strain lat1, stronger effect = lower value 0.993 | S. cerevisiae deletion strains, locus YNL153C, strain GIM3, stronger effect = lower value 1.04 | S. cerevisiae deletion strains, locus YNL183C, strain NPR1, stronger effect = lower value 0.93 | S. cerevisiae deletion strains, locus YNL209W, strain ssb2, stronger effect = lower value 0.987 | S. cerevisiae deletion strains, locus YNL233W, strain BNI4, stronger effect = lower value 1.05 | S. cerevisiae deletion strains, locus YNL248C, strain rpa49, stronger effect = lower value 0.973 | S. cerevisiae deletion strains, locus YNL250W, strain rad50, stronger effect = lower value 1 | S. cerevisiae deletion strains, locus YNL271C, strain bni1, stronger effect = lower value 1.01 | S. cerevisiae deletion strains, locus YNL298W, strain CLA4, stronger effect = lower value 0.996 | S. cerevisiae deletion strains, locus YNL307C, strain MCK1, stronger effect = lower value 1.02 | S. cerevisiae deletion strains, locus YNL322C, strain KRE1 (second series), stronger effect = lower value 0.999 | S. cerevisiae deletion strains, locus YNL322C, strain KRE1, stronger effect = lower value 1 | S. cerevisiae deletion strains, locus YNR049C, strain mso1, stronger effect = lower value 0.982 | S. cerevisiae deletion strains, locus YNR052C, strain pop2, stronger effect = lower value 1.01 | S. cerevisiae deletion strains, locus YOL012C, strain htz1 1.63 | S. cerevisiae deletion strains, locus YOL147C, strain pex11, stronger effect = lower value 1.02 | S. cerevisiae deletion strains, locus YOR001W, strain rrp6, stronger effect = lower value 0.987 | S. cerevisiae deletion strains, locus YOR061W, strain CKA2, stronger effect = lower value 1.01 | S. cerevisiae deletion strains, locus YOR069W, strain VPS5, stronger effect = lower value 1.01 | S. cerevisiae deletion strains, locus YOR070C, strain gyp1, stronger effect = lower value 1.01 | S. cerevisiae deletion strains, locus YOR080W, strain dia2, stronger effect = lower value 1 | S. cerevisiae deletion strains, locus YOR083W, strain WHI5, stronger effect = lower value 1.01 | S. cerevisiae deletion strains, locus YOR106W, strain vam3, stronger effect = lower value 0.996 | S. cerevisiae deletion strains, locus YOR136W, strain idh2, stronger effect = lower value 1.02 | S. cerevisiae deletion strains, locus YOR144C, strain elg1, stronger effect = lower value 1.01 | S. cerevisiae deletion strains, locus YOR184W, strain ser1, stronger effect = lower value 1.02 | S. cerevisiae deletion strains, locus YOR231W, strain MKK1, stronger effect = lower value 0.98 | S. cerevisiae deletion strains, locus YOR265W, strain rbl2, stronger effect = lower value 1.01 | S. cerevisiae deletion strains, locus YOR270C, strain vph1, stronger effect = lower value 0.994 | S. cerevisiae deletion strains, locus YOR290C, strain snf2, stronger effect = lower value 0.989 | S. cerevisiae deletion strains, locus YOR316C, strain cot1, stronger effect = lower value 1.02 | S. cerevisiae deletion strains, locus YPL051W, strain arl3, stronger effect = lower value 1.02 | S. cerevisiae deletion strains, locus YPL078C, strain atp4, stronger effect = lower value 0.976 | S. cerevisiae deletion strains, locus YPL106C, strain sse1, stronger effect = lower value 1.01 | S. cerevisiae deletion strains, locus YPL240C, strain hsp82, stronger effect = lower value 0.987 | S. cerevisiae deletion strains, locus YPL241C, strain CIN2, stronger effect = lower value 1 | S. cerevisiae deletion strains, locus YPL256C, strain CLN2, stronger effect = lower value 0.957 | S. cerevisiae deletion strains, locus YPR119W, strain clb2, stronger effect = lower value 1.01 | S. cerevisiae deletion strains, locus YPR141C, strain kar3, stronger effect = lower value 1.01 | S. cerevisiae deletion strains, locus YPR163C, strain tif3, stronger effect = lower value 1.01 | S. cerevisiae deletion strains, locus YPR167C, strain met16, stronger effect = lower value 1.02 | S. cerevisiae deletion strains, strain wtn01, stronger effect = lower value 0.996 | S. cerevisiae strains, strain wild type, stronger effect = lower value 1.01
